Rows were chosen to be rich in hits. Some 6% of all compounds tested hit in one or more screens of this group.
D1 potentiator: enhances dopamine response at the human D1 receptor. AID 504651. potentiation, % at 10 µM. 0.036% of 360,000 active. P21728. HEK293 TREx D1 cells, calcium flux, dopamine EC20 potentiation; in the data active = potentiation above about 30%
DRD3 agonist: D3 dopamine receptor (human) agonism; P35462; D3R DiscoveRx beta-arrestin cells, luminescence, 90 min; max activation, %; 0.58% of 410,000 active; AID 652048; in the data active = max activation above about 30%
Target sequence (P35462 whole entry, looked up): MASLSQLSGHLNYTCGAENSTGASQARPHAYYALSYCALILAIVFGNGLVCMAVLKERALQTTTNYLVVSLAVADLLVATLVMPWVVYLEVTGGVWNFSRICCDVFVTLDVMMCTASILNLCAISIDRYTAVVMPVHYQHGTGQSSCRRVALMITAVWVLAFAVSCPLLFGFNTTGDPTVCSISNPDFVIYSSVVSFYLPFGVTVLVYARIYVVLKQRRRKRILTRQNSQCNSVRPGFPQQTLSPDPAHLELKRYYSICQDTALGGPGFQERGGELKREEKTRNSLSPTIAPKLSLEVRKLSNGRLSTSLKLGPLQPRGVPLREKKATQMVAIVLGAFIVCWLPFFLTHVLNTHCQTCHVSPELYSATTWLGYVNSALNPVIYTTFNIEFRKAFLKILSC
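Agonist-mode cell screen: cells plated at 1500/well and incubated overnight at 37 °C, then exposed to library compounds for 90 min at 37 °C. Detection reagent was added for 30–60 min at room temperature, and luminescence was read.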
D1 antag: antagonists of human D1 dopamine receptor; P21728; AID 504652; activity change, negative = inhibition, % at 10 µM; HEK293 TREx D1 cells, calcium flux, dopamine EC80; active compounds read low; 3.2% of 360,000 active; in the data active = activity change below about -30%
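Cells carrying a force-coupled, tetracycline-inducible human D1 receptor report calcium flux. Each well gets a 10 s baseline, compound with 180 s monitoring, then an EC80 dopamine stimulus with a second 180 s kinetic read.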
D1 agonist: activates the human D1 dopamine receptor. HEK293 T-REx D1 cells, calcium flux, agonist mode. P21728. activation, % at 2 µM. 1% of 360,000 active; in the data active = activation above about 30%
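Tetracycline-induced HEK293 TREx D1 cells, force-coupled to calcium signalling, were dye-loaded with a no-wash calcium kit. Compound was pin-added after a 10 s baseline. Fluorescence was read kinetically at 1 cycle/s for 180 s, with calcium rises flagged as agonism.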
DRD3 antagonist: blocks the human D3 dopamine receptor. D3R cells, DiscoveRx beta-arrestin luminescence, antagonist mode; active compounds read low. P35462. 2.5% of 360,000 active. max response, negative = inhibition, %; in the data active = max response below about -50%; inconclusive = no clear call, values can overlap the other calls
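Cells plated overnight at 1500 cells/well, then exposed to library compounds with dopamine controls for 90 minutes at 37 degrees C. DiscoveRx reagent added for 30–60 minutes at room temperature; luminescence read, quantitative HTS format.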
Numbers stand for hits; i = inactive; ? = inconclusive; nt = no result given; ! = repeats disagree.

SMILES | D1 potentiator | DRD3 agonist | D1 antag | D1 agonist | DRD3 antagonist
O=C(O)C1CCCCC1C(=O)Nc1ccccc1F (centres undefined) | i | i | i | i | -50.7
O=C(NCCc1ccc2c(c1)OCCO2)c1cc(S(=O)(=O)N2CCCC2)ccc1Cl | i | i | -31.6 | i | i
CC(C)(C)c1ccc(C(=O)NCC(=O)OC(C(=O)Nc2cc(C(F)(F)F)ccc2Cl)c2ccccc2)cc1 (centres undefined) | i | nt | i | i | nt
CCc1ccc(S(=O)(=O)c2c(C(=O)c3ccc(C)c(C)c3)cnc3ccccc23)cc1 | i | i | i | i | nt
CCOC(=O)C1=C(CC)OC(N)=C(C#N)C1c1ccc(OC)c(C)c1OC (centres undefined) | i | i | i | i | i
O=C1/C(=C/c2ccc(Br)cc2)Oc2cc(O)ccc21 | i | i | i | 45 | i
COc1ccccc1CCNC(=O)C1CCN(c2nnc(C)c3c(C)n(-c4ccc(C)cc4)nc23)CC1 | i | i | i | i | -70
CCC(Oc1ccccc1F)C(=O)N1CCC(c2nc3ccccc3s2)CC1 (centres undefined) | i | i | i | 36 | nt
CCCCn1nnc(NC(=O)c2ccc(-c3ccccc3[N+](=O)[O-])o2)n1 | i | i | nt | i | ?
CCC(CC)C(=O)Nc1cccc(/C(C)=N/NC(=O)c2c(Br)cnn2C)c1 | i | i | i | i | -51
O=C(Cc1c(F)c(F)c(F)c(F)c1F)Nc1nc(-c2ccccc2)cs1 | i | i | i | 36 | i
O=C(O)c1ccccc1-c1c2cc(I)c(=O)c(I)c-2oc2c(I)c(O)c(I)cc12 | nt | i | nt | nt | -62
CCOC(=O)C1=C(CNCCOc2ccc(OC)cc2)NC(=O)NC1c1ccc2c(c1)OCO2 (centres undefined) | i | i | -33 | i | i
O=C(Cc1ccc(Cl)cc1)Nc1cc(S(=O)(=O)N2CCOCC2)ccc1N1CCCC1 | i | i | i | i | i
CCN1CCN(c2cc(-c3ccc(F)cc3)c3c(n2)CCCCCC3)CC1 | nt | i | nt | nt | nt
CC(=O)c1ccc(OC(C)C)c(CN2CCCCC2)c1 | i | i | i | i | i
O=C(Cn1c(=O)nc(-c2ccccc2)c2cc(Cl)ccc21)NCCCc1ccccc1 | i | i | i | i | nt
COc1cc(/C=N/NC(=O)c2ccccn2)ccc1OC(=O)c1ccc(Br)cc1 | i | 37.4 | i | i | i
CC(CCC(=O)NN)C1CCC2C3CCC4CC(O)CCC4(C)C3CCC12C (centres undefined) | nt | i | nt | nt | i
COc1ccc(CC(=O)c2ccc(OC)c(OC)c2C)cc1OC | i | i | -34 | i | i
CCCc1ccc(C(=O)O)cc1 | nt | i | nt | nt | nt
COc1ccc([C@]23Cc4cc(C#N)ccc4C(O2)C2=C(CC4(CCCCC4)OC2=O)O3)cc1 | i | nt | i | i | nt
O=C(O)/C=C/c1cc(F)c(S(=O)(=O)N2CCN(S(=O)(=O)c3ccc4c(c3)OCCO4)CC2)cc1F | i | nt | i | i | nt
Cn1nc(C(=O)NCc2cccc(Cl)c2)c2c1-c1ccccc1SC2 | i | i | i | i | nt
Cc1ccc(N=Nc2c(O)[nH]c3ccc(F)cc23)cc1 | i | i | -48 | 117 | i
SMILES | D1 potentiator | DRD3 agonist | D1 antag | D1 agonist | DRD3 antagonist
CC(Oc1ccc(Br)cc1)C(=O)Nc1ccc(S(=O)(=O)N(C)C2CCN(C)CC2)cc1 (centres undefined) | i | i | -52 | 126 | i
CN(C)CCCn1c(=O)n(CCc2ccccc2)c(=O)c2c3c(sc21)CCCCC3 | i | i | i | i | i
COc1ccc(CNC(=O)Cn2c(=O)nc(-c3ccccc3)c3ccccc32)cc1OC | i | 32.9 | i | i | nt
COc1cc(/C=C2\SC(=S)N(Nc3ccccc3)C2=O)ccc1O | i | i | i | 121.9 | ?
COc1ccc(CN2C(=O)C(C)Nc3ncnc(N4CCN(c5ccccn5)CC4)c32)cc1 (centres undefined) | nt | i | nt | nt | -149
CC(=O)c1ccc(NC(=S)NC(=O)Cc2ccc(Cl)cc2)cc1 | i | i | i | 41 | i
CCCCn1nnc(NC(=S)NC(=O)c2ccc(-c3cccc(Cl)c3Cl)o2)n1 | i | i | i | i | -70.8
C=C(CN(C)C)C(=O)c1ccc(C)cc1C | nt | i | nt | nt | -88
Cc1cc(Cl)ccc1OCC(=O)Nc1c(C(=O)c2ccccc2)oc2ccccc12 | i | i | i | i | nt
O=C(CCN1CCC(c2ccccc2)C1)c1ccccc1 (centres undefined) | i | i | i | i | ?
CNC(=O)C(=O)Nc1ccc(C)cc1C | i | i | i | i | i
CCOc1ccc(NC(=O)CSc2nnnn2C2CCCC2)cc1 | nt | i | i | 47 | ?
O=C(NCCSCc1ccc(Cl)cc1Cl)c1ccc(CN2CCOCC2)cc1 | i | i | -31 | i | i
CC(C)C1NCCc2c1sc1ccccc21 (centres undefined) | nt | i | nt | nt | -61
CCCSC1=NC2(CCN(C(=O)NC3CCCCC3)CC2)N=C1c1ccc(Cl)cc1 | i | i | i | i | nt
CCOc1ccc(-c2cnc(NCc3cccc(Cl)c3)n2C)cc1 | i | i | i | i | nt
CC1CN(C(=O)Nc2ccc(C(=O)NCc3cccc(F)c3)cc2)c2ccccc2S1 (centres undefined) | i | i | -43.0 | i | nt
CCCCN(C)CCNC(=O)c1cc2c(-c3ccccc3F)nn(C)c2s1 | i | i | i | i | -95
COc1cc(COCC(O)CN2CCCCC2C)cc(OC)c1OC (centres undefined) | i | i | i | i | i
COc1ccc(NC(=O)CN(C)C(=O)c2ccc(=O)[nH]c2)cc1 | i | i | i | i | i
Cc1ccc(NC(=O)C2CCN(S(=O)(=O)c3ccc(N4CCCC4=O)cc3)CC2)cc1Cl | i | i | -70.9 | i | i
O=C(Nc1ccc(F)c(Cl)c1)C1CCCN1S(=O)(=O)c1ccc(F)cc1 (centres undefined) | i | i | i | i | nt
O=C(Nc1ccc(Br)cc1)c1cc(Br)c(Br)s1 | nt | i | nt | nt | nt
COc1ccc(NC(=S)NC2CC3CCCC(C2)N3C2CC2)cc1 (centres undefined) | i | i | -38 | i | i
COC(=O)c1sc2ccccc2c1NC(=O)c1ccc(S(=O)(=O)N2CCCCC2)cc1 | i | 38 | i | i | i
SMILES | D1 potentiator | DRD3 agonist | D1 antag | D1 agonist | DRD3 antagonist
CCCCn1c(=O)c2oc3ccccc3c2n(Cc2ccccc2C)c1=O | i | i | i | i | nt
COC(=O)[C@@]1(Cc2ccc(F)cc2)[C@H]2c3cc(C(=O)N(C)C)n(Cc4nc5ccccc5[nH]4)c3C[C@H]2CN1C(=O)c1ccccc1 | i | i | i | i | -67.6
Cc1ccc(S(=O)(=O)NNC(=O)Nc2ccc(C)c(C)c2)c(C)c1 | i | i | -35 | i | i
Cc1ccc(Cn2c(CNC(=O)c3ccc(Cl)c([N+](=O)[O-])c3)nc3cccnc32)cc1 | i | i | i | i | nt
CCN(CCCc1ccccc1)CCCc1ccccc1 | i | i | i | i | -96
COc1ccccc1Cn1cc(C(=O)c2ccc(C)cc2)c(=O)c2cc3c(cc21)OCCO3 | i | i | i | i | nt
COc1cc2[nH]c(=S)nc(NCCCOC(C)C)c2cc1OC | i | i | i | i | -78

Screening data (PubChem BioAssay)
